These results are taken from paper PMC8384837, “Expanding the binding specificity for RNA recognition by a PUF domain”.

Holding throughout (assay): yeast three-hybrid, YBZ-1, SC-Leu-His + 0.5 mM 3-AT, 4 days
Holding throughout (conditions): tags: N-Gal4 AD-HA kept; label: inside an RPR1-promoter hybrid RNA with tandem MS2 sites; ssRNA

The target of one assay is PUM1 PUF domain R4-CPL (Homo sapiens, UniProt Q14671 828-1176, N971C;H972P;Q975L). An outline of the steps:
(§1)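 Each repeat of the Pumilio-1 PUF domain was randomized at its three base-contacting residues, and these libraries were co-expressed from a centromeric plasmid with matching RNA elements in strain YBZ-1. After four days on SC-Leu (input) or SC-Leu-His + 0.5 mM 3-AT (selection), the repeat regions were PCR-amplified and Illumina-sequenced. The interaction score compares variant frequency between input and selection as a log change, computed in log2 with a pseudocount of 1 for absent variants.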

The next assay addresses PUM1 PUF domain R3-YRS (Homo sapiens, UniProt Q14671 828-1176, C935Y;Q939S). An outline of the steps:
as §1

In a further assay the target is PUM1 PUF domain R3-CNT (Homo sapiens, UniProt Q14671 828-1176, R936N;Q939T). The method, boiled down: as §1
PUM1 PUF domain R3-CNT, sequence (Q14671 828-1176 R936N/Q939T): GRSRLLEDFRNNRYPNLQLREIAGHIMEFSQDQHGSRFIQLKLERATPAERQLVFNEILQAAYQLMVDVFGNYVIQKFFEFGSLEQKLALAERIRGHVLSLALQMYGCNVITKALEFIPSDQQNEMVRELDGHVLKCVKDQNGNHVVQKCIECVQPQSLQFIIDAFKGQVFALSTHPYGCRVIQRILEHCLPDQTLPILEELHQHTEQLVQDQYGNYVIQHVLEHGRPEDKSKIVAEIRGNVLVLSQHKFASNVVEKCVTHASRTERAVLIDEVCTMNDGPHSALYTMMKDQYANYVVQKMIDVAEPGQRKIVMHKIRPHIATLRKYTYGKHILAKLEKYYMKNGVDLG
For another assay, the target named is PUM1 PUF domain R8-RFN (Homo sapiens, UniProt Q14671 828-1176, N1122R;Y1123F;Q1126N). An outline of the steps: as §1
PUM1 PUF domain R8-RFN, sequence (Q14671 828-1176 N1122R/Y1123F/Q1126N): as the sequence (Q14671 828-1176 R936N/Q939T) above, with N109R, T112Q, N295R, Y296F, Q299N counted along it
The next assay concerns the target PUM1 PUF domain R3-FFA (Homo sapiens, UniProt Q14671 828-1176, C935F;R936F;Q939A). The method, boiled down: as §1
Another assay has as its target PUM1 PUF domain R5-KGG (Homo sapiens, UniProt Q14671 828-1176, C1007K;R1008G;Q1011G). The method, boiled down: as §1
For another assay, the target named is PUM1 PUF domain R4-FGQ (Homo sapiens, UniProt Q14671 828-1176, N971F;H972G). An outline of the steps: as §1
PUM1 PUF domain R4-FGQ, sequence (Q14671 828-1176 N971F/H972G): as the sequence (Q14671 828-1176 R936N/Q939T) above, with N109R, T112Q, N144F, H145G counted along it
A further assay concerns the target PUM1 PUF domain R4-NFQ (Homo sapiens, UniProt Q14671 828-1176, H972F). An outline of the steps: as §1
Another assay concerns the target PUM1 PUF domain R8-RHN (Homo sapiens, UniProt Q14671 828-1176, N1122R;Y1123H;Q1126N). The method, boiled down:
as §1

In another assay the target is PUM1 PUF domain R8-TWN (Homo sapiens, UniProt Q14671 828-1176, N1122T;Y1123W;Q1126N). An outline of the steps:
as §1

A further assay has as its target PUM1 PUF domain R1-RAQ (Homo sapiens, UniProt Q14671 828-1176, S863R;R864A). An outline of the steps:
as §1

The target of a further assay is PUM1 PUF domain R1-YKR (Homo sapiens, UniProt Q14671 828-1176, S863Y;R864K;Q867R). An outline of the steps:
as §1

The next assay has as its target PUM1 PUF domain R1-RRR (Homo sapiens, UniProt Q14671 828-1176, S863R;Q867R). The method, boiled down: as §1
Another assay deals with PUM1 PUF domain R1-KVE (Homo sapiens, UniProt Q14671 828-1176, S863K;R864V;Q867E). An outline of the steps: as §1
PUM1 PUF domain R1-KVE, sequence (Q14671 828-1176 S863K/R864V/Q867E): as the sequence (Q14671 828-1176 R936N/Q939T) above, with S36K, R37V, Q40E, N109R, T112Q counted along it
The target of the next assay is PUM1 PUF domain R1-VWK (Homo sapiens, UniProt Q14671 828-1176, S863V;R864W;Q867K). An outline of the steps:
as §1

The target in another assay is PUM1 PUF domain R1-NIS (Homo sapiens, UniProt Q14671 828-1176, S863N;R864I;Q867S). An outline of the steps:
as §1

PUM1 PUF domain R1-RAQ, sequence (Q14671 828-1176 S863R/R864A): as the sequence (Q14671 828-1176 R936N/Q939T) above, with S36R, R37A, N109R, T112Q counted along it
PUM1 PUF domain R1-RRR, sequence (Q14671 828-1176 S863R/Q867R): as the sequence (Q14671 828-1176 R936N/Q939T) above, with S36R, Q40R, N109R, T112Q counted along it
PUM1 PUF domain R4-CPL, sequence (Q14671 828-1176 N971C/H972P/Q975L): as the sequence (Q14671 828-1176 R936N/Q939T) above, with N109R, T112Q, N144C, H145P, Q148L counted along it
PUM1 PUF domain R5-KGG, sequence (Q14671 828-1176 C1007K/R1008G/Q1011G): as the sequence (Q14671 828-1176 R936N/Q939T) above, with N109R, T112Q, C180K, R181G, Q184G counted along it
PUM1 PUF domain R3-YRS, sequence (Q14671 828-1176 C935Y/Q939S): as the sequence (Q14671 828-1176 R936N/Q939T) above, with C108Y, N109R, T112S counted along it
PUM1 PUF domain R4-NFQ, sequence (Q14671 828-1176 H972F): as the sequence (Q14671 828-1176 R936N/Q939T) above, with N109R, T112Q, H145F counted along it
PUM1 PUF domain R1-VWK, sequence (Q14671 828-1176 S863V/R864W/Q867K): as the sequence (Q14671 828-1176 R936N/Q939T) above, with S36V, R37W, Q40K, N109R, T112Q counted along it
PUM1 PUF domain R3-FFA, sequence (Q14671 828-1176 C935F/R936F/Q939A): as the sequence (Q14671 828-1176 R936N/Q939T) above, with C108F, N109F, T112A counted along it
PUM1 PUF domain R8-RHN, sequence (Q14671 828-1176 N1122R/Y1123H/Q1126N): as the sequence (Q14671 828-1176 R936N/Q939T) above, with N109R, T112Q, N295R, Y296H, Q299N counted along it
PUM1 PUF domain R1-YKR, sequence (Q14671 828-1176 S863Y/R864K/Q867R): as the sequence (Q14671 828-1176 R936N/Q939T) above, with S36Y, R37K, Q40R, N109R, T112Q counted along it
PUM1 PUF domain R1-NIS, sequence (Q14671 828-1176 S863N/R864I/Q867S): as the sequence (Q14671 828-1176 R936N/Q939T) above, with S36N, R37I, Q40S, N109R, T112Q counted along it
PUM1 PUF domain R8-TWN, sequence (Q14671 828-1176 N1122T/Y1123W/Q1126N): as the sequence (Q14671 828-1176 R936N/Q939T) above, with N109R, T112Q, N295T, Y296W, Q299N counted along it

As to “GGCUAGAACUAGUGGAUCCCCCGGCGCCCGGCGGCUCGAGCCCGGGUAAGUGUAAAUAGUCUGCAUGCCGCCGGGCGCCAUGCCUGCAGGUCGACUCUAGAAAACAUG”, the binding signal in the assay with PUM1 PUF domain R4-CPL is 3.68 log2 enrichment (interaction score); with PUM1 PUF domain R3-YRS it was 1.29 log2 enrichment (interaction score); with PUM1 PUF domain R3-CNT, 2.18 log2 enrichment (interaction score); in the assay with PUM1 PUF domain R8-RFN it was 2.38 log2 enrichment (interaction score).
Take “GGCUAGAACUAGUGGAUCCCCCGGCGCCCGGCGGCUCGAGCCCGGGUAAGUGUAAUUAGUCUGCAUGCCGCCGGGCGCCAUGCCUGCAGGUCGACUCUAGAAAACAUG”: the binding signal with PUM1 PUF domain R3-FFA was 4.46 log2 enrichment (interaction score).
On to “GGCUAGAACUAGUGGAUCCCCCGGCGCCCGGCGGCUCGAGCCCGGGUAAGUGUUAAUAGUCUGCAUGCCGCCGGGCGCCAUGCCUGCAGGUCGACUCUAGAAAACAUG”, for which the binding signal with PUM1 PUF domain R5-KGG is 2.27 log2 enrichment (interaction score).
“GGCUAGAACUAGUGGAUCCCCCGGCGCCCGGCGGCUCGAGCCCGGGUAAGUGUAUAUAGUCUGCAUGCCGCCGGGCGCCAUGCCUGCAGGUCGACUCUAGAAAACAUG”: the binding signal is 1.78 log2 enrichment (interaction score) with PUM1 PUF domain R4-CPL, 3.63 log2 enrichment (interaction score) with PUM1 PUF domain R4-FGQ and 2.34 log2 enrichment (interaction score) with PUM1 PUF domain R4-NFQ.
“GGCUAGAACUAGUGGAUCCCCCGGCGCCCGGCGGCUCGAGCCCGGGUAAGCGUAAAUAGUCUGCAUGCCGCCGGGCGCCAUGCCUGCAGGUCGACUCUAGAAAACAUG”: the binding signal was 5.56 log2 enrichment (interaction score) in the assay with PUM1 PUF domain R8-RHN, 2.51 log2 enrichment (interaction score) with PUM1 PUF domain R8-TWN and 2.57 log2 enrichment (interaction score) with PUM1 PUF domain R8-RFN.
Take “GGCUAGAACUAGUGGAUCCCCCGGCGCCCGGCGGCUCGAGCCCGGGUAAGUGUAAAUGGUCUGCAUGCCGCCGGGCGCCAUGCCUGCAGGUCGACUCUAGAAAACAUG”: the binding signal with PUM1 PUF domain R1-RAQ is 1.23 log2 enrichment (interaction score).
For the sequence “GGCUAGAACUAGUGGAUCCCCCGGCGCCCGGCGGCUCGAGCCCGGGUAAGUGUAAAUCGUCUGCAUGCCGCCGGGCGCCAUGCCUGCAGGUCGACUCUAGAAAACAUG”, the binding signal was 8.91 log2 enrichment (interaction score) with PUM1 PUF domain R1-YKR, 2.46 log2 enrichment (interaction score) with PUM1 PUF domain R1-RRR, 2.93 log2 enrichment (interaction score) in the assay with PUM1 PUF domain R1-RAQ and 3.75 log2 enrichment (interaction score) in the assay with PUM1 PUF domain R1-KVE.
With “GGCUAGAACUAGUGGAUCCCCCGGCGCCCGGCGGCUCGAGCCCGGGUAAGUGUAAAUUGUCUGCAUGCCGCCGGGCGCCAUGCCUGCAGGUCGACUCUAGAAAACAUG”, the binding signal with PUM1 PUF domain R1-RRR is 2.49 log2 enrichment (interaction score); in the assay with PUM1 PUF domain R1-RAQ, 2.71 log2 enrichment (interaction score); with PUM1 PUF domain R1-KVE, 3.9 log2 enrichment (interaction score); with PUM1 PUF domain R1-VWK, 3.24 log2 enrichment (interaction score); with PUM1 PUF domain R1-NIS, 6.67 log2 enrichment (interaction score).
